Our source for the outcome and Potency values is PubChem BioAssay (NCATS).

The structures appear in SMILES notation. Results filed as inconclusive are left out. The source made the active and inactive calls. The call rests on the fitted dose curve; in most records, active means well fitted curve in the direction sought with a large enough effect; inconclusive means small, poorly fitted or top-dose-only effect, or another doubt; inactive means no such curve, though single readings can be large; an effect the other way counts as inactive or inconclusive.

Experiment [1] is described as follows: qHTS assay for measurement of the activity of small molecule inhibitors on Zika virus induced Caspase-3 activity in human iPSC derived neural progenitor cells (hNPCs) (AID 1224857). Further: nearly all actives have a fitted effect of over 65% in size. Summed up: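 Cells were plated at 350 per well and grown 16 to 20 hours. Compound pretreatment lasted one hour, after which ZIKV (2 FFU/cell) was added for 6 hours. Percent inhibition was normalized between uninfected and infected controls.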

The nature of experiment [2]: qHTS assay for measurement of the activity of small molecule inhibitors on Zika virus induced Caspase-3 activity in human astrocytoma cells (AID 1224859). Summed up:
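Percent inhibition of virus-induced caspase-3/7 signal is calculated against uninfected and ZIKV-infected control cells. Cells are SNB-19, infected at 2 FFU/cell for 6 h after 1 h compound exposure.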
(In general: In qHTS, concentration-response curves come from the screen itself.)

Experiment [3] in a line: qHTS assay to identify small molecule inhibitors of chordoma cells - UCH-2 (AID 1259356). Further: series mostly up to about 46 µM.
Experiment [4] is described as follows: P-glycoprotein substrates identified in KB-8-5-11 adenocarcinoma cell line, qHTS therapeutic library screen (AID 1346987). Further: nearly all actives have a fitted effect of over 65% in size. Further: potency means the concentration at half of the fitted maximal effect. Summed up: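 Luminescence from CellTiter-Glo, read 5 min after addition, quantified survival of KB-8-5-11 (P-gp-overexpressing) cells exposed to compounds for 72 h. AC50 was derived from concentration-response curves.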
Experiment [5] is described as follows: NS1 protein of Zika virus - qHTS assay to identify small molecule inhibitors in human HEK 293 cells (AID 1347053). Further: series mostly up to about 46 µM; nearly all actives have a fitted effect of over 55% in size. Summed up: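 In this cell-based screen, HEK 293 cultures received compound for one hour before Zika MR766 at MOI = 0.5. NS1 was quantified 24 hours later by TR-FRET, normalized to virus-free wells and infected wells.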
Experiment [6] in a line: qHTS of pediatric cancer cell lines to identify multiple opportunities for drug repurposing: Primary screen for TC32 cells (AID 1347089). Further: nearly all actives have a fitted effect of over 60% in size. Summed up: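 In the primary qHTS, MIPE compounds were tested at 11 concentrations (0.78 nM to 46 µM) and NPC compounds at 8 (0.59 nM to 46 µM) on TC32 cells for 48 h. CellTiter-Glo luminescence gave viability.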

As for `CCOc1ccc(NC(=O)CC(C)O)cc1` (configuration not stated), the call in experiment [1] and in experiment [2] was inactive. The Potency entry in experiment [3], in experiment [4], in experiment [5] and in experiment [6] was “inactive” each time.
Consider `O=C(CCN1CCC(c2ccccc2)C1)c1ccc2c(c1)OCCO2` (configuration not stated), for which the molecule was called inactive in experiment [1] and in experiment [2]. Moreover, the Potency entry in experiment [3], in experiment [4], in experiment [5] and in experiment [6] was “inactive” in each case.
In the case of `c1ccc(CNCCNCc2ccccc2)cc1`, the molecule was called inactive in experiment [1] and in experiment [2]. Also, the Potency result in experiment [3], in experiment [4], in experiment [5] and in experiment [6] was “inactive” in each case.
Take `CCCN1CCCC[C@H]1C(=O)Nc1c(C)cccc1C`: the outcome in experiment [1] and in experiment [2] was inactive. Moreover, the Potency result in experiment [3], in experiment [4], in experiment [5] and in experiment [6] was “inactive” throughout.
Regarding `C=C1C[C@H]2[C@@H]3C=C(C)C4=CC(=O)CC[C@]4(C)[C@H]3CC[C@]2(C)[C@@]1(OC(C)=O)C(C)=O`, the result in experiment [1] and in experiment [2] was inactive. Also, the Potency entry in experiment [3], in experiment [5] and in experiment [6] was “inactive” in each case. In addition, in experiment [4], the Potency is 14.6 µM (active).
Consider `COc1c2occc2c(OC)c2c(=O)cc(C)oc12`, for which the molecule was classed as inactive in experiment [1] and in experiment [2]. The Potency entry in experiment [3], in experiment [4], in experiment [5] and in experiment [6] was “inactive” throughout.
For the molecule `CC(C)(C)CC(C)(C)c1ccc(O)c(Cc2ccc(Cl)cc2Cl)c1`, the call in experiment [1] and in experiment [2] was inactive. Also, the Potency entry in experiment [3], in experiment [5] and in experiment [6] was “inactive” each time. Besides, the Potency in experiment [4] is 23.1 µM (active).
Regarding `CCCC(=O)O[C@]1(C(=O)CO)CC[C@H]2[C@@H]3CCC4=CC(=O)CC[C@]4(C)[C@H]3[C@@H](O)C[C@@]21C`, the molecule was called inactive in experiment [1] and in experiment [2]. Besides, the Potency entry in experiment [3], in experiment [4], in experiment [5] and in experiment [6] was “inactive” each time.
`C[C@H](O)C(=O)Nc1c(I)c(C(=O)NC(CO)CO)c(I)c(C(=O)NC(CO)CO)c1I`: the molecule was called inactive in experiment [1] and in experiment [2]. The Potency entry in experiment [3], in experiment [4], in experiment [5] and in experiment [6] was “inactive” throughout.
As to `CN(C)CCCOc1nn(Cc2ccccc2)c2ccccc12`, the outcome in experiment [1] and in experiment [2] was inactive. The Potency entry in experiment [3], in experiment [4], in experiment [5] and in experiment [6] was “inactive” throughout.
For `CN(C/C=C/c1ccccc1)Cc1cccc2ccccc12`, the outcome in experiment [1] and in experiment [2] was inactive. Also, the Potency entry in experiment [3], in experiment [4], in experiment [5] and in experiment [6] was “inactive” throughout.
As for `C[C@H](CCC(=O)O)[C@H]1CC[C@H]2[C@@H]3C(=O)C[C@@H]4CC(=O)CC[C@]4(C)[C@H]3CC(=O)[C@]12C`, the call in experiment [1] and in experiment [2] was inactive. In addition, the Potency result in experiment [3], in experiment [4], in experiment [5] and in experiment [6] was “inactive” throughout.
As to `CCN(CC)C(=O)/C(C#N)=C/c1cc(O)c(O)c([N+](=O)[O-])c1`, the outcome in experiment [1] and in experiment [2] was inactive. The Potency result in experiment [3], in experiment [4], in experiment [5] and in experiment [6] was “inactive” throughout.
With `COC(=O)[C@@H]1CC2=CC(=O)CC[C@]2(C)[C@@]23O[C@@H]2C[C@@]2(C)[C@@H](CC[C@@]24CCC(=O)O4)[C@H]13`, the result in experiment [1] and in experiment [2] was inactive. Besides, the Potency entry in experiment [3], in experiment [4], in experiment [5] and in experiment [6] was “inactive” each time.
As to `NC(CS)C(=O)O` (configuration not stated), the call in experiment [1] and in experiment [2] was inactive. In addition, the Potency entry in experiment [3], in experiment [4], in experiment [5] and in experiment [6] was “inactive” throughout.
Turning to `C[C@@H]1C[C@H]2[C@@H]3C[C@H](F)C4=CC(=O)C(Cl)=C[C@]4(C)[C@@]3(F)[C@@H](O)C[C@]2(C)[C@@]1(O)C(=O)CO`, the result in experiment [1] and in experiment [2] was inactive. Besides, the Potency result in experiment [3], in experiment [4], in experiment [5] and in experiment [6] was “inactive” throughout.
Take `Cc1c(C(C)C)c(=O)n(-c2ccccc2)n1C`: the result in experiment [1] and in experiment [2] was inactive. The Potency result in experiment [3], in experiment [4], in experiment [5] and in experiment [6] was “inactive” throughout.
On to `CC1(C)O[C@@H]2[C@@H](CO[C@@]3(COS(N)(=O)=O)OC(C)(C)O[C@@H]23)O1`, for which the result in experiment [1] and in experiment [2] was inactive. In addition, the Potency result in experiment [3], in experiment [4], in experiment [5] and in experiment [6] was “inactive” throughout.
On to `CC(=O)Nc1c(I)cc(I)c(C(=O)O)c1I`, for which the result in experiment [1] and in experiment [2] was inactive. Further, the Potency result in experiment [3], in experiment [4], in experiment [5] and in experiment [6] was “inactive” throughout.
As for `Cc1cc(O)c(C(C)C)cc1Cl`, the result in experiment [1] and in experiment [2] was inactive. Moreover, the Potency result in experiment [3], in experiment [4], in experiment [5] and in experiment [6] was “inactive” each time.
Turning to `CC1(C)O[C@@H]2C[C@H]3[C@@H]4CCC5=CC(=O)CC[C@]5(C)[C@@]4(F)[C@@H](O)C[C@]3(C)[C@]2(C(=O)CCl)O1`, the result in experiment [1] and in experiment [2] was inactive. For the same molecule, the Potency entry in experiment [3], in experiment [4], in experiment [5] and in experiment [6] was “inactive” each time.
`CCC(=O)c1c(O)cc(O)cc1O`: the molecule was called inactive in experiment [1] and in experiment [2]. Moreover, the Potency result in experiment [3], in experiment [4], in experiment [5] and in experiment [6] was “inactive” each time.
